The list is not random: actives were taken first. Their share in the collection is about 0.43%.
GLA spleen mod = qHTS Assay for Inhibitors and Activators of Human alpha-Galactosidase From Spleen Homogenate. human spleen homogenate, 4MU-alpha-Gal fluorescence, 40 min. Alpha-galactosidase A (Homo sapiens), P06280. AID 2107, 2009. hit rate 0.008% among 240,000. Potency, µM (doses to about 80 µM), inactives show at the highest dose activity change, negative = inhibition, actives largely listed as inhibitors;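 note: potency is the fitted concentration of half-maximal effect; 0% = enzyme with vehicle and -100% = no enzyme basal signal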
Target sequence (P06280 32-429 limits assumed): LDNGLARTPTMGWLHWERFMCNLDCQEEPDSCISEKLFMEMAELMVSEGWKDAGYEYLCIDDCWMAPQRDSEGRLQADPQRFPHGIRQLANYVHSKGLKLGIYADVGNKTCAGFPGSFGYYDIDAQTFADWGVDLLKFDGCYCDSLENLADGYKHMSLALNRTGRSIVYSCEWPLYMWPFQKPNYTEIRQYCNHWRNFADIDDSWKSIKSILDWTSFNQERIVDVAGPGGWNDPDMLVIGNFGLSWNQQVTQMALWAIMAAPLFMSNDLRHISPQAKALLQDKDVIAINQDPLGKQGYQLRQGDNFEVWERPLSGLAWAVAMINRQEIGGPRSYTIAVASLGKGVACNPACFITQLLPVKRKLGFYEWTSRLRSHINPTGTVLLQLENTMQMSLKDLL
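Human spleen homogenate (1 ug) as enzyme source, 4-methylumbelliferyl-alpha-D-galactopyranoside 1 mM final, citrate/phosphate pH 5.0 with 0.01% Tween-20. Compounds 40 min at 37C, NaOH/glycine stop; fluorescence Ex 365/Em 440, Hill-fit AC50.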
N370S GC mod = qHTS Assay for Inhibitors and Activators of N370S glucocerebrosidase as a Potential Chaperone Treatment of Gaucher Disease; N370S GC spleen homogenate, 4MU-glucoside fluorescence; hit rate 0.092% among 330,000; Potency, µM (titrated, usually from 59.4 µM), for the others: at the highest dose activity change, negative = inhibition, most hits filed as inhibitors; Lysosomal acid glucosylceramidase (Homo sapiens), P04062;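 note: potency is the fitted concentration of half-maximal effect; 0% = full enzyme activity and -100% = no enzyme basal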
GAA inhib = qHTS Assay for Inhibitors of Human alpha-Glucosidase as a Potential Chaperone Treatment of Pompe Disease; purified human GAA, 4-MU-alpha-glucoside fluorescence; hit rate 0.005% among 200,000; Potency, µM (top dose mostly 76.9 µM), for inactives: at the top dose activity change, negative = inhibition, hits mostly inhibitors;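 note: potency is the fitted concentration of half-maximal effect; plate controls were uninhibited enzyme wells for no effect and no-enzyme background for full effect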
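Human alpha-glucosidase, 4 nM, pre-mixed with test compounds before 400 uM 4-methylumbelliferyl substrate; 20 min room temperature at pH 5.0. Fluorescence read after pH 10 stop; AC50 values from Hill-equation fits.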
GLA inh pH 4.5 = qHTS Assay for Inhibitors of Human alpha-Galactosidase at pH 4.5 | 230,000 tested, under 10 active | Alpha-galactosidase A (Homo sapiens), P06280 | activity change, negative = inhibition, % at 105 µM | AID 1467, 2008 | purified enzyme, 4-MU-alpha-Gal fluorescence, pH 4.5;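 note: 0% = full activity with enzyme and -100% = basal without enzyme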
GAA glycogen = qHTS Assay for Inhibitors and Activators of Human alpha-Glucosidase Cleavage of Glycogen; Lysosomal alpha-glucosidase (Homo sapiens), P10253; recombinant GAA, glycogen substrate, Amplex Red glucose oxidase fluorescence; Potency, µM (top dose mostly 76.4 µM), inactives show top-dose activity change, negative = inhibition, hits mostly inhibitors; hit rate 0.38% among 300,000;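 note: potency is the fitted concentration of half-maximal effect; 0% = full enzyme reaction and -100% = no-enzyme basal signal; the screen sought inhibitors and activators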
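Natural-substrate format: glycogen cleavage by 4 nM human enzyme, glucose read by Amplex Red coupling (Ex 573, Em 610 nm). Normalized to enzyme and no-enzyme controls.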
aGlu spleen mod = qHTS Assay for Inhibitors and Activators of Human alpha-Glucosidase From Spleen Homogenate. human spleen homogenate, 4-MU-alpha-glucoside fluorescence. Potency, µM (series often up to 79.9 µM), without a hit: top-dose activity change, negative = inhibition, most hits filed as inhibitors. hit rate 0.006% among 240,000. AID 2112, 2009;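 note: potency is the fitted concentration of half-maximal effect; 0% = enzyme with vehicle and -100% = no enzyme basal signal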
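Enzyme source: human spleen homogenate, 1 ug/well. Buffer 50 mM citric acid/K phosphate pH 5.0, 0.01% Tween-20. 4-MU-alpha-glucoside 1 mM; 37 C x 40 min; NaOH/glycine stop; fluorescence.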
Active calls of the source: *; ? = inconclusive; / = no result shown; [ ] = dose if it differs, or a comment. Calls come from the whole dose curve; as a rule, active = well fitted curve in the direction sought with a large enough effect; inconclusive = small, poorly fitted or top-dose-only effect, or another doubt; inactive = no such curve, though single readings can be large; an effect the other way counts as inactive or inconclusive.

SMILES	GLA spleen mod	N370S GC mod	GAA inhib	GLA inh pH 4.5	GAA glycogen	aGlu spleen mod
CC(C)(C)NC(=O)C(c1ccncc1)N(Cc1cccs1)C(=O)Cn1nnc(-c2cccs2)n1 (configuration not stated)	1.2%	3.3%	-6.6%	-1.7	28µM*	-4.3%
C/C(=C\C(=O)c1ccc(C)o1)Nc1ccc2c(c1)OCO2	1.8%	16.6%	3.1%	-4.9	28.2µM*	-3.3%
CC(C)(C)OC(=O)NCCCCC1=CC2=CC(=O)C(C)(OC(=O)CCc3ccccc3)C(=O)C2=CO1 (configuration not stated)	-0.3%	-10.2%	/	-5.9	/	-5.5%
CC(=O)NCC(=O)N[C@H](CCC(=O)O)C(=O)O	2.2%	14.1%	/	1.2	/	3.4%
OCc1cccc(Cl)c1Cl	4.7%	5.5%	/	/	/	-7.9%
Cc1ccc(N(C)C(=O)N2CCN(S(=O)(=O)c3ccc(C)cc3)CC2)cc1	-2.5%	0.8%	?	-9.0	-1.0%	-27.5%
FC(F)(F)c1ccccc1-c1nccc(NCc2cccs2)n1	-3.8%	3.16µM*	/	/	/	6.7%
S=C(NCc1ccncc1)Nc1ccccc1	0.5%	-4.1%	4.6%	3.5	9.3%	2.9%
Cc1cccc(CNc2ccnc(-c3ccccc3Cl)n2)c1	-0.7%	7.08µM*	/	/	/	-6.9%
CCN(CC)CCNC(=O)CSc1nc2nc(C)c(Cc3ccccc3)c(C)n2n1	/	/	/	/	1.6%[76.3 µM]	/
Cn1c(=O)c2c(nc(N/N=C/c3ccco3)n2C)n(C)c1=O	4.4%	3.2%	?	8.2	8.91µM*	-2.2%
O=C(NNc1cc(N2CCOCC2)nc(N2CCOCC2)n1)c1ccc(Cl)c(Cl)c1	0.1%	10.0%	-13.1%	-14.3	-6.1%	-10.5%
O=C(CN1CCN(c2ccc(O)cc2)CC1)NC(=O)NCc1ccco1	4.0%	-3.8%	5.0%	7.3	3.16µM*	8.1%
COc1ccc(N/C=C2/Sc3ccccc3NC2=O)cc1	-4.4%	5.3%	-3.4%	0.8	19.8µM*	1.8%
FC(F)(F)c1ccccc1-c1nccc(NCc2ccccc2)n1	0.7%	11.2µM*	/	-0.4	/	12.7%
CCOC(=O)c1ccc(N2C(=O)c3n[nH]c(-c4cccs4)c3C2c2ccc(O)c(OC)c2)cc1 (configuration not stated)	/	/	/	/	4.9%[76.3 µM]	/
Cn1c(SCC(=O)CC(=O)Nc2ccccc2)nnc1-c1ccc(O)cc1	1.2%	14.1µM*	1.9%	2.5	0.7%	-0.6%
Nc1cc(-c2ccccc2)ccc1O	1.1%	-7.2%	-5.6%	1.1	10µM*	-1.8%
O=C(O)c1c(Cl)c(Cl)c(Cl)c(Cl)c1-c1c2cc(I)c(=O)c(I)c-2oc2c(I)c(O)c(I)cc12	8.0%	-9.6%	/	-10.7	/	2.0%
CO[C@H]1COC(=O)[C@H](C)NC(=O)[C@@H](C)COC(=O)[C@H]2CCCN2C(=O)C/C=C\[C@H]1C	5.5%[17.5 µM]	0.2%[12.8 µM]	/	/	/	1.2%[17.4 µM]
CC(C)=CCn1cnc2c1C(NOCc1ccccc1)=NCN2	-6.5%	11.3%	/	-1.3	/	-5.7%
CCN(CC)c1ccc(NC(=O)CSc2nnc(C)c(=O)[nH]2)cc1	/	/	/	/	25.1µM*	/
COc1cc(C2NC(=O)NC(C)=C2C(=O)OCc2ccc(C)cc2)cc(OC)c1OC (configuration not stated)	/	-14.9%	/	/	6.0%[76.3 µM]	/
COc1ccc(-c2coc3cc(O)cc(O)c3c2=O)cc1	-7.5%	?	-1.3%[15.4 µM]	2.9	-5.9%	-4.2%
CC(C)CC1Nc2ccc(C(=O)NCCCN3CCCCC3C)cc2NC1=O (configuration not stated)	/	-5.9%	/	/	12.6µM*	/
SMILES	GLA spleen mod	N370S GC mod	GAA inhib	GLA inh pH 4.5	GAA glycogen	aGlu spleen mod
O=C(/C=C/Nc1ccccc1Oc1ccccc1)c1ccco1	-8.3%	5.6%	-5.5%	-7.2	-10.2%	-2.9%
COc1ccc(S(=O)(=O)Nc2c(C(=O)O)[nH]c3ccc(OC)cc23)cc1	/	-7.0%	/	/	?	/
CC(=O)OC[C@@H]1O[C@@H](O/N=C2/C[C@@H](O)[C@@H](O)[C@@H]3[C@@H]4C(=O)N(C(C)(C)C)C(=O)[C@H]4CC[C@@H]23)[C@H](OC(C)=O)[C@H](OC(C)=O)[C@@H]1OC(C)=O	-0.9%[17.5 µM]	-6.9%[12.8 µM]	/	/	/	2.8%[17.4 µM]
Cc1noc(C)c1-c1ccc2ncnc(NCc3ccc(-c4ccccc4)cc3)c2c1	7.8%	-5.4%	/	/	/	3.6%
O=[N+]([O-])c1ccc(N/N=C/c2cccc(O)c2O)cc1	/	-23.5%	/	/	?	/
C1CCc2nnc(-c3nnc4n3CCCCC4)n2CC1	-5.0%	-1.6%	-1.2%	-0.5	3.6%	-13.6%
CC(=O)n1cc(N(C(=O)CCl)c2ccc(Cl)cc2)c2ccccc21	6.2%	15.8µM*	/	-8.0	-8.6%	-0.2%
Oc1ccccc1N=Cc1ccc[nH]1	4.6%	2.1%	1.2%	2.7	2.82µM*	3.6%
COc1ccc(-c2nc(-c3ccccc3)oc2NC(C)C)cc1	-13.9%	-3.6%	/	4.0	/	-4.3%
COCCn1c(=O)cnc2cnc(Nc3cccc(OC)c3)nc21	3.1%	-5.7%	/	/	/	-7.2%
CCCC(=O)NC(=S)Nc1cccc2c(O)cccc12	1.7%	-7.8%	-3.8%	4.7	8.91µM*	8.1%
COc1cccc(CNc2ccc3[nH]c(=O)[nH]c3c2)c1OCc1ccccc1F	/	8.6%	/	/	28.2µM*	/
Cc1cc(NC(=O)CN2CCN(c3ccc(O)cc3)CC2)no1	0.8%	6.2%	0.4%	4.5	8.91µM*	-9.8%
COc1ccc(S(=O)(=O)Nc2c(C(=O)O)[nH]c3ccccc23)c(OC)c1	9.6%	-6.0%	-0.5%	-19.0	3.52µM*	4.4%
Cc1ccc2c(c1)C(c1ccc(F)cc1)N(C(=O)c1cccc(C(F)(F)F)c1)CC(=O)N2 (configuration not stated)	/	/	/	/	6.2%[76.3 µM]	/

Assay outcomes deposited in PubChem by National Center for Advancing Translational Sciences (NCATS).
